Assay outcomes deposited in PubChem by National Center for Advancing Translational Sciences (NCATS).
G9a inh: G9a (human) methyltransferase inhibition; Q96KQ7; G9a H3K9 monomethylation, AlphaScreen, 2 h; Potency, µM (series often up to 102 µM), hits mostly inhibitors; 350,000 tested, 8.8% active; further: nearly all actives have a fitted effect of over 75% in size
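AlphaScreen detection with an anti-monomethyl H3K9 antibody quantified product after a 2 h room-temperature reaction containing 500 nM biotinylated H3K9 peptide, 20 µM SAM and 20 nM enzyme, which had been preincubated 15 min with compound.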
BAZ2B block: inhibitors of human BAZ2B bromodomain; Q9UIF8; AlphaScreen BAZ2B-H3K14Ac peptide displacement; Potency, µM (series often up to 114 µM), usual class: inhibitors; 360,000 tested, 4.4% active; AID 504333; further: nearly all actives have a fitted effect of over 60% in size
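AlphaScreen displacement of biotin-H3(5-23)K14Ac peptide (50 nM final) from BAZ2B (50 nM final) in PBS pH 7.4, 0.01% Tween-20; complex preformed 30 min RT, then compounds (top 110 uM) 30 min RT, beads 20 min dark.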
HP1b chromo inh: blocks HP1-beta chromodomain binding to methylated histone tails | P83916 | AlphaScreen HP1-beta / biotin-H3K9me3 peptide binding | Potency, µM (series often up to 114 µM), usual class: inhibitors | 390,000 tested, 0.56% active | AID 540317; further: nearly all actives have a fitted effect of over 70% in size
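HP1-beta protein (50 nM final) preincubated 30 min at room temperature with biotinylated H3(1-18)K9me3 peptide (50 nM) in PBS pH 7.4, 0.01% Tween-20, then compound added for 30 min. AlphaScreen streptavidin donor/nickel chelate acceptor beads (10 ug/mL final), 30 min dark, luminescence read.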
GLS inhibitor: inhibitors of human glutaminase (GLS). O94925. 410,000 tested, 0.21% active. Potency, µM (titrated, usually from 45.5 µM), usual class: inhibitors. GLS enzymatic activity, qHTS titration. AID 624170
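Read-out is an Amplex red fluorescence increase coupled through glutamate oxidase and HRP, measured before and after 30 min room-temperature incubation. hKGA is in 45 mM KH2PO4 (pH 8.2) with 0.02% Tween-20; glutamine added as 1mM solution.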
JMJD2A Tudor: JMJD2A Tudor domain (human) inhibition; O75164; AlphaScreen JMJD2A-Tudor / H3K4me3 peptide binding; Potency, µM (highest dose often 114 µM), hits mostly inhibitors; 390,000 tested, 4.4% active; AID 504339; further: nearly all actives have a fitted effect of over 50% in size
Each line names hits and unclear results; the compound was inactive in the other large screens. Shown are actives, neighbours in structure and some others; about 10% of the full set was active somewhere. The call rests on the fitted dose curve; in most records, active means well fitted curve in the direction sought with a large enough effect; inconclusive means small, poorly fitted or top-dose-only effect, or another doubt; inactive means no such curve, though single readings can be large; an effect the other way counts as inactive or inconclusive.

CCCCCCSc1ccc([C@@H]2[C@@H]3C(=O)N(C)C(=O)[C@@H]3[C@]3(C(=O)OC)CCCCN23)cc1	none (no result: G9a inh, BAZ2B block)
O=c1oc(-c2cccc(S(=O)(=O)N3CCOCC3)c2)nc2ccccc12	G9a inh 10µM
CCN(C(=O)CSc1ncccn1)c1c(N)n(Cc2ccccc2)c(=O)[nH]c1=O	G9a inh 50µM
CC(=O)Oc1ccc(N(C(C)=O)S(=O)(=O)c2cccs2)c2ccccc12	G9a inh 12.6µM
CCn1c(SCC(=O)Nc2cccc(Cl)c2)nnc1-c1nonc1NC(C)=O	none
CC1=CC(C)C(C[N+]2(C)CCCCC2)C(C)C1 (configuration not stated)	G9a inh 25µM, BAZ2B block inconclusive
O=C(O)CCCCCN1C(=O)C(O)=C(C(=O)/C=C/c2ccccc2)C1c1ccc2c(c1)OCO2 (configuration not stated)	G9a inh 50.1µM, BAZ2B block inconclusive, JMJD2A Tudor 22.4µM
O=C(Cc1ccc(F)cc1)Nc1cccc2cccnc12	none
O=C(CSc1nnc(-c2ccco2)o1)c1ccc[nH]1	G9a inh 39.8µM, BAZ2B block 44.7µM
O=C1Nc2cc(Cl)cnc2N2CCCC12 (configuration not stated)	G9a inh 8.9µM
CCN(CC)c1ccc(C(=S)NC2CCCCC2)cc1	BAZ2B block 22.4µM, HP1b chromo inh 31.6µM, JMJD2A Tudor inconclusive
CCCCOC(=O)C1[C@H]2C(=O)N(Cc3cccs3)C[C@]23C=C[C@H]1O3 (some centres not stated)	BAZ2B block 79µM
CCOc1cccc(-c2c(C(=O)N/N=C(\C)c3ccccn3)nnn2-c2nonc2N)c1	BAZ2B block 13µM, JMJD2A Tudor 25µM (no result: G9a inh)
CCn1c(C(=O)N2CCC(C(=O)N3CCN(c4ccc(OC)cc4)CC3)CC2)cc2sccc21	G9a inh inconclusive, BAZ2B block inconclusive, JMJD2A Tudor inconclusive
Cc1c(C=NNc2ccccc2)[nH]c(=O)[nH]c1=O	none (no result: G9a inh, BAZ2B block)
CC1CCN(CCNC(=S)Nc2ccc(Cl)cc2)CC1	G9a inh 44.7µM
Cc1oc(C)c2c(=O)cc(-c3ccc4c(c3)OCO4)cc(OC(=O)c3ccccc3Cl)c12	G9a inh inconclusive, BAZ2B block 45µM, JMJD2A Tudor 63µM
COc1ccc(OCC(=O)NC(=S)Nc2ccc(S(=O)(=O)Nc3cc(OC)nc(OC)n3)cc2)cc1	none
COc1cc(/C=N/NC(=O)c2nnn(-c3nonc3N)c2-c2cccs2)ccc1O	none
CC(=O)Nc1ccc(SC(C)C(=O)NC(N)=O)cc1 (configuration not stated)	G9a inh 40µM
S=C(Cc1cccnc1)N1CCOCC1	G9a inh 2.2µM, HP1b chromo inh inconclusive, JMJD2A Tudor 79µM
Cc1cc(C(=O)COC(=O)c2ccc(F)cc2)c(C)n1C	none (no result: G9a inh, BAZ2B block)
Cc1nn(-c2ccccc2)c(N)c1Sc1ccccc1[N+](=O)[O-]	BAZ2B block inconclusive, JMJD2A Tudor inconclusive
COc1ccc(N2CC(C(=O)N(C)CC(=O)Nc3ccc(Cl)c(C(F)(F)F)c3)CC2=O)c(OC)c1 (configuration not stated)	none
N#CC(C#N)=C1C=CC=CN1/C(=C\c1ccco1)C(=O)c1ccccc1	G9a inh 17.8µM
O=C(NCc1ccc(F)cc1)c1cc(-c2ccc(Cl)cc2)n[nH]1	none
O=C(CSc1nnc(-c2ccco2)o1)NC(=O)Cc1ccccc1	G9a inh inconclusive, BAZ2B block 79.4µM
CN1CCc2c(sc3nc(NN)n(Cc4ccccc4)c(=O)c23)C1	G9a inh 45µM, BAZ2B block inconclusive, GLS inhibitor inconclusive, JMJD2A Tudor inconclusive
CCN1CC(CN(C)Cc2nc(-c3ccc(C(F)(F)F)cc3)oc2C)CC1=O (configuration not stated)	none (no result: G9a inh)
O=C(NCC1CCCO1)c1cccc(S(=O)(=O)N2CCCCC2)c1 (configuration not stated)	none
CCOc1ccc(N2C(=O)CC(N3CCN(c4ccc(F)cc4)CC3)C2=O)cc1 (configuration not stated)	G9a inh 44.7µM
CCOc1cc(CNC(=O)c2ccc(Cn3c(=O)c4cccn4c4cccnc43)cc2)ccc1OC	none
CC(C)(C)NC(=O)NC(=O)CSc1nnc(COc2ccccc2Cl)o1	G9a inh inconclusive
CC1CCN(S(=O)(=O)c2nnc(NC(=O)c3ccc(C(C)C)cc3)s2)CC1	G9a inh 14µM, BAZ2B block inconclusive, JMJD2A Tudor inconclusive
CCn1c(CNC(=O)c2ccc(OC)cc2)nnc1SCC(=O)Nc1ccc(C)cc1	none
O=C(O)COc1ccccc1/C=N/n1c(C2CCCCC2)n[nH]c1=S	G9a inh 8.91µM, JMJD2A Tudor 25.1µM
COc1cc2ccccc2cc1C(=O)N(CCN(C)C)c1nc2c(F)cc(F)cc2s1	G9a inh 31.6µM, BAZ2B block inconclusive, JMJD2A Tudor inconclusive
COc1ccc(-n2cc(-c3ccccc3)c3c(NCCCN4CCOCC4)ncnc32)cc1	G9a inh 50µM, BAZ2B block inconclusive, HP1b chromo inh inconclusive, JMJD2A Tudor inconclusive
C/C=C1\COC(C(=O)NCc2ccccn2)(C(F)(F)F)C=C1C=C(C)C (configuration not stated)	none (no result: G9a inh, BAZ2B block, GLS inhibitor)
Cc1cccc(C2NC(=O)c3c(sc(C)c3C)N2)c1O (configuration not stated)	none
O=C(CNC(=O)c1cccc(Cl)c1)OC(C(=O)Nc1cc(C(F)(F)F)ccc1Cl)c1ccccc1 (configuration not stated)	none (no result: G9a inh, BAZ2B block, HP1b chromo inh, GLS inhibitor)
O=C(c1cnn2c1NC(c1ccco1)CC2C(F)(F)F)N1CCN(c2cccc(Cl)c2)CC1 (configuration not stated)	G9a inh 10µM, BAZ2B block inconclusive
CCn1c(-c2nn(C)cc2Cl)n[nH]c1=S	G9a inh 10µM, JMJD2A Tudor 6.31µM
O=C1CC(Cc2ccccc2)C(=O)N1CCCn1ccnc1 (configuration not stated)	G9a inh inconclusive, BAZ2B block 50.1µM (no result: HP1b chromo inh, GLS inhibitor, JMJD2A Tudor)
C#C[C@]1(O)CC[C@H]2C3CCC4=Cc5oncc5CC4(C)C3CCC21C (some centres not stated)	none (no result: BAZ2B block, HP1b chromo inh, GLS inhibitor, JMJD2A Tudor)
CCC(=O)Nc1ccc(OCc2cc(C3Nc4ccccc4C(=O)N3Cc3ccccc3)ccc2OC)cc1 (configuration not stated)	none (no result: G9a inh, BAZ2B block, HP1b chromo inh, GLS inhibitor)
COCOCCn1cc(CN2CCS(=O)(=O)N(Cc3ccc(-c4ccccc4)cc3)C(C(C)C)C2=O)nn1 (configuration not stated)	none (no result: G9a inh, BAZ2B block, HP1b chromo inh, JMJD2A Tudor)
Cc1nn(CCCC(=O)NCCc2ccc(Cl)cc2)c(=O)c2c1sc1ccccc12	G9a inh 6.3µM, BAZ2B block 25µM, HP1b chromo inh 32µM, JMJD2A Tudor 7.9µM
CCOC(=O)c1c(C)c(C(=O)Nc2ccc(N(C)C)cc2)c(C)n1CC	G9a inh 2µM, BAZ2B block inconclusive, JMJD2A Tudor inconclusive
Cc1cccc(C(=O)N/N=C/c2ccccn2)c1	G9a inh 16µM, JMJD2A Tudor inconclusive
CC(=O)OCC(NC(=O)C(CCCCNC(=O)OCc1ccccc1)NC(=O)OC(C)(C)C)C1OC(n2ccc(=O)[nH]c2=O)C(OC(C)=O)C1OC(C)=O (configuration not stated)	none (no result: G9a inh, BAZ2B block, GLS inhibitor)
CCn1c(C(=O)N2CCC(C(=O)N3CCN(c4cc(C)ccc4C)CC3)CC2)cc2sccc21	G9a inh inconclusive, BAZ2B block 22µM, HP1b chromo inh inconclusive, JMJD2A Tudor 22µM
CC(=O)c1c(C)n([O-])c2cc(F)c(F)cc2[n+]1=O	none
c1ccc(-c2nc(-c3ccncc3)n[nH]2)nc1	BAZ2B block 2.51µM, JMJD2A Tudor 2.82µM (no result: G9a inh)
